# Results published in the supplement of paper PMC12636033.
# ± gives the standard deviation of the averaged measurements. Whole data set: some 33,000 sequences, median “E-score (rank enrichment, -0.5 to 0.5)” near -0.0075, cut for the highest 2% near 0.23. Shown is part of a subset that was picked to be rich in the highest values.
# Test system: WT Max(13-93) synthetic (M65Nle)
# Assay: PBM 8-mer E-score (E-score (rank enrichment, -0.5 to 0.5)); higher = stronger preferential binding
# Protocol: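 Protein binding microarray (universal PBM chip covering all 10-mers in fixed probe flanks) with chemically synthesized human Max(13-93) bHLH-LZ analogs (not full-length Max) bearing noncanonical residues (hArg, Tha, Aib, Nle at 65) and aromatic Cys staples. Read-out per 8-mer (and its reverse complement): E-score (rank-based enrichment, -0.5 to 0.5) and Z-score of median probe intensity.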
row,Sequence,PBM 8-mer E-score
1,ATAAATAC,0.295 ± 0.022
2,AGATGTAG,0.0391 ± 0.11
3,AATGCCTG,-0.0228 ± 0.16
4,TACATGAA,0.11 ± 0.053
5,AGCAATGC,0.12 ± 0.09
6,AGAAGCAT,0.135 ± 0.018
7,ACGTGTTC,0.278 ± 0.11
8,ACATCTCA,0.146 ± 0.089
9,CAGATTGG,-0.114 ± 0.072
10,ACGTTATG,0.24 ± 0.0059
11,AACCCAAG,0.00894 ± 0.087
12,ACACACAA,0.0899 ± 0.06
13,GGATGACA,-0.00576 ± 0.064
14,GTATATGA,0.266 ± 0.019
15,GCGTGGAA,0.179 ± 0.049
16,AAATTGTT,0.0622 ± 0.024
17,ACGCATTC,-0.0561 ± 0.13
18,GCACGGAA,-0.00447 ± 0.026
19,ACGGGATG,-0.083 ± 0.16
20,CCCATACA,0.0285 ± 0.11
21,AACCCGCC,-0.0368 ± 0.068
22,TCACGTGA,0.444 ± 0.018
23,AATGACTG,0.102 ± 0.018
24,AATCTACG,-0.0669 ± 0.058
25,ATTGTGCC,0.174 ± 0.071

row,Sequence,PBM 8-mer E-score
1,ATCAATTG,0.239 ± 0.016
2,CACAACAC,0.162 ± 0.014
3,CGCACGCG,0.167 ± 0.051
4,CCTTCTTA,0.0525 ± 0.12
5,CAAAAATA,0.185 ± 0.02
6,ACCTGGGC,-0.318 ± 0.086
7,GACATGGC,0.073 ± 0.098
8,GCACAGGC,-0.146 ± 0.038
9,ACATGCAA,0.185 ± 0.073
10,CAAGATAA,0.256 ± 0.014
11,CCCTTTGC,-0.0228 ± 0.044
12,AATGACAA,0.296 ± 0.089
13,ACGTAAAG,0.281 ± 0.033
14,GACACAAA,0.24 ± 0.048
15,GAGATGCC,0.078 ± 0.063
16,GGCTGGAA,-0.0381 ± 0.036
17,AGATGACT,-0.172 ± 0.045
18,GAAGTTCC,-0.122 ± 0.051
19,CGTGCCGC,0.0425 ± 0.15
20,GGTGGTAA,0.11 ± 0.1
21,AGAGTACG,-0.124 ± 0.0062
22,CACCTTCA,-0.109 ± 0.0089
23,CCGTGCTA,-0.0393 ± 0.0021
24,TTAGCGAA,-0.0471 ± 0.069
25,CATGGTTA,0.2411 ± 0.0015

row,Sequence,PBM 8-mer E-score
1,GACAGTAC,0.0423 ± 0.12
2,CGAATAAA,0.0742 ± 0.027
3,AACATAAA,0.225 ± 0.066
4,ATAAATAG,0.18 ± 0.017
5,CACGTATG,0.0325 ± 0.16
6,ATTTAAAG,0.0962 ± 0.044
7,AGCCTGAC,-0.0941 ± 0.14
8,TAAACACA,0.182 ± 0.021
9,GGTCCCAC,-0.0853 ± 0.11
10,GCTTCCCA,-0.0247 ± 0.11
11,TATTAGAA,0.235 ± 0.07
12,CCTACACG,-0.0643 ± 0.072
13,ATGTTAAC,0.291 ± 0.035
14,ATTTTATA,0.229 ± 0.058
15,CTGTCATA,0.113 ± 0.023
16,TGCTTGAA,0.0947 ± 0.15
17,AGCACATG,0.343 ± 0.004
18,AGGGGGGG,-0.162 ± 0.1
19,AACGCATG,0.305 ± 0.042
20,GAAGTAGA,0.0186 ± 0.0018
21,ACCAGGGA,0.0354 ± 0.19
22,GATGCACA,-0.00554 ± 0.026
23,AATACAAT,0.0116 ± 0.074
24,ACAGTGTG,0.116 ± 0.011
25,ACGCATCC,0.00574 ± 0.012

row,Sequence,PBM 8-mer E-score
1,AACGAGCG,-0.0104 ± 0.028
2,ATCCTTTC,0.0595 ± 0.17
3,GGAAGGAA,0.0471 ± 0.045
4,AATTACAA,0.251 ± 0.026
5,GACTAAAA,-0.0397 ± 0.075
6,TGATATAA,0.155 ± 0.021
7,ACGCATGC,0.281 ± 0.04
8,CTGCACGC,0.167 ± 0.037
9,CGAGAACC,-0.00648 ± 0.079
10,AATGCGCC,-0.0607 ± 0.1
11,ACTCTCTG,-0.0092 ± 0.11
12,CATAACTA,0.167 ± 0.0044
13,TATAATCA,0.257 ± 0.014
14,AAGTGATC,0.00227 ± 0.17
15,GATCCAGC,-0.241 ± 0.017
16,AGGCGTCC,-0.0473 ± 0.0037
17,AGCACGTA,-0.0146 ± 0.12
18,CAGGTTCC,-0.228 ± 0.077
19,AACAAGAT,0.11 ± 0.095
20,GCGTGTAC,0.125 ± 0.015
21,AACATAAT,0.252 ± 0.011
22,CTATAAAA,0.0799 ± 0.029
23,AAATGTGT,0.224 ± 0.085
24,AAGAAGGG,0.213 ± 0.0093
25,ATGAATGC,0.114 ± 0.14

row,Sequence,PBM 8-mer E-score
1,CGCTGGCC,-0.289 ± 0.025
2,ATTAATTA,0.235 ± 0.13
3,CTTTAAAC,0.143 ± 0.0068
4,AGATGTAA,0.114 ± 0.043
5,CCCCGCCC,0.369 ± 0.062
6,GTATGTTA,0.164 ± 0.091
7,CAAAAACC,0.241 ± 0.035
8,ATAGAGAT,0.0666 ± 0.018
9,AGACGTGA,0.103 ± 0.038
10,ACTTAAAC,0.0371 ± 0.073
11,TCATGTAA,0.148 ± 0.0053
12,GCCTCGAA,-0.199 ± 0.015
13,CAGTCTGC,-0.0522 ± 0.01
14,ATAGGTAA,0.0523 ± 0.015
15,ACAAGCAC,0.0152 ± 0.013
16,ACCGTTGA,-0.15 ± 0.014
17,AAATATTA,0.219 ± 0.04
18,ATACCACA,0.159 ± 0.0088
19,ATGGTAAG,0.12 ± 0.15
20,CCGACGGA,-0.238 ± 0.0081
21,CTAAACCC,0.00702 ± 0.049
22,TATAAATA,0.208 ± 0.025
23,AGCACGTG,0.4878 ± 0.00074
24,CGTGTCTC,0.201 ± 0.035
25,AGGTGATG,-0.035 ± 0.048

row,Sequence,PBM 8-mer E-score
1,ATGCCGCC,-0.15 ± 0.1
2,CACACGCA,0.174 ± 0.028
3,CCGCTCGC,-0.0861 ± 0.086
4,CGAGGAAA,0.0336 ± 0.072
5,CGTGGCTA,0.193 ± 0.013
6,GTTTGAAA,0.277 ± 0.019
7,CTTGAAAA,0.0938 ± 0.0069
8,CACATGTC,0.186 ± 0.026
9,CTGAAAAA,-0.141 ± 0.0094
10,AGGGTGCC,-0.11 ± 0.043
11,ATAAATTG,0.0667 ± 0.085
12,GTCTAGGA,-0.0888 ± 0.0088
13,ATCATCAC,0.0578 ± 0.072
14,CACATATA,0.301 ± 0.098
15,CCACGTGC,0.488 ± 0.0054
16,CTTAATTC,0.258 ± 0.0064
17,AGCACGTC,-0.118 ± 0.093
18,AGGAGGAC,-0.0293 ± 0.04
19,CCAAACTA,0.165 ± 0.012
20,ATAATTAG,0.237 ± 0.16
21,CAGCGTGC,0.191 ± 0.014
22,AAGTGTCG,0.0847 ± 0.052
23,CGTTCATC,0.0464 ± 0.14
24,GGACCGAC,-0.168 ± 0.097
25,TGATAAAA,0.282 ± 0.056

row,Sequence,PBM 8-mer E-score
1,TCCGGACA,-0.0731 ± 0.033
2,CTGAACGC,-0.243 ± 0.0048
3,CGCTGCAG,-0.19 ± 0.18
4,CCAACCCC,-0.0495 ± 0.05
5,GCGTGTAA,0.18 ± 0.091
6,ATCACACG,0.199 ± 0.029
7,AAACCCTA,0.253 ± 0.042
8,CCCCTAGA,0.0696 ± 0.042
9,CCAGAGTC,-0.155 ± 0.0016
10,CTGCCAAC,-0.111 ± 0.013
11,CATAACAC,0.236 ± 0.016
12,CCGTGAAA,-0.0191 ± 0.012
13,AACCTAGT,-0.18 ± 0.029
14,CCAGGCGG,-0.0313 ± 0.028
15,ACCACATA,0.00899 ± 0.073
16,ACAATCTG,0.065 ± 0.027
17,AGTCACAG,-0.117 ± 0.061
18,CTGATCAG,-0.107 ± 0.14
19,CATATTAC,0.156 ± 0.05
20,ATATATAT,0.0942 ± 0.12
21,CAGTTACG,-0.0592 ± 0.044
22,CCGTGGTA,-0.0399 ± 0.0038
23,GACCCCTA,-0.156 ± 0.13
24,GCGTGGGA,0.238 ± 0.035
25,GCATGCAC,0.277 ± 0.0097
